The values below come from PubChem BioAssay (EPA / NIEHS).

For assay [1], the target named is Nuclear respiratory factor 1 (Homo sapiens) (UniProt Q16656). Put plainly: ATG_NRF1_CIS: Attagene CIS-FACTORIAL HepG2 Assay for human Nuclear Respiratory Factor 1 (NRF1) Orphan Gene (AID 2282987). Conditions: HepG2 NRF1 cis-element reporter, Attagene multiplex; actives raise or lower the signal. The procedure, abridged: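 Reporter mRNA induction or loss in HepG2 cells after 24 h dosing; cis-regulated reporter constructs report endogenous transcription-factor activity. Quantified by RT-PCR/capillary electrophoresis fluorescence, DMSO-referenced.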

A short description of assay [2]: ATG_NFI_CIS: Attagene CIS-FACTORIAL HepG2 Assay for human Nuclear Factor I (NFI) (AID 2282989). Conditions: HepG2 cis-regulatory reporter, NFI response element transcription; actives raise or lower the signal. The method in brief: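 Transfected HepG2 liver cells, exposed 24 h, supplied total RNA for oligo(dT) reverse transcription and reporter-specific PCR. Labelled, HpaI-cut fragments were sized by capillary electrophoresis; DMSO set the baseline for bidirectional fitting.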

Assay [3] has as its target Myc proto-oncogene protein (Homo sapiens) (UniProt P01106). Put plainly: ATG_Myc_CIS: Attagene CIS-FACTORIAL HepG2 Assay for human Myelocytomatosis (Myc) Proto-Oncogene Transcription Factor (AID 2282990). The note with it: HepG2, Attagene cis-reporter transcription factor activity; actives raise or lower the signal. The method in brief:
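Transiently transfected HepG2 cells bearing cis-promoter reporter units for endogenous transcription factors; 24 h exposure. Reporter mRNA measured by RT-PCR, 6-FAM primer extension, HpaI cut and capillary electrophoresis; bidirectional fit relative to DMSO.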

Assay [4] can be described thus: ATG_NF_kB_CIS: Attagene CIS-FACTORIAL HepG2 Assay for human Nuclear Factor Kappa B (NF-kB) (AID 2282991). The note with it: HepG2 Attagene cis-factorial NF-kB reporter mRNA; actives raise or lower the signal. The procedure, abridged: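 DMSO served as negative control and baseline for bidirectional curve fitting. Transiently transfected HepG2 cells were dosed for 24 h, then reporter transcripts were measured by RT-PCR with capillary electrophoresis detection.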

Assay [5] in a line: ATG_NRF2_ARE_CIS: Attagene CIS-FACTORIAL HepG2 Assay for human Nuclear Factor Erythroid 2 Related Factor 2 (NFR2) response to Antioxidant Response Elements (ARE) (AID 2282992).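 On AC50: reporter mRNA level measured by RT-PCR and capillary electrophoresis fluorescence.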 Conditions: HepG2 Attagene ARE/NRF2 reporter, transcription factor activity; actives raise or lower the signal. The method in brief:
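Endogenous transcription factor activity in human liver HepG2 cells is tracked via a cis-element-driven reporter within a multiplexed set. mRNA induction is read by RT-PCR and capillary electrophoresis after 24 h, with DMSO as baseline.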

The nature of assay [6]: ATG_Oct_MLP_CIS: Attagene CIS-FACTORIAL HepG2 Assay for human Octamer-Binding Transcription Factor (Oct) (AID 2282993). Conditions: HepG2 Attagene cis-factorial Oct reporter, mRNA; actives raise or lower the signal. The method in brief: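 Using HepG2 cells bearing transfected cis-reporter constructs, mRNA induction was read after 24 h by fluorescent RT-PCR and capillary electrophoresis, with DMSO defining baseline for gain- or loss-of-signal fits.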

The target in assay [7] is Cellular tumor antigen p53 (Homo sapiens) (UniProt P04637). Briefly: ATG_p53_CIS: Attagene CIS-FACTORIAL HepG2 Assay for human p53 Transcription Factor (AID 2282994). The note with it: HepG2 p53 cis-element reporter, Attagene mRNA; actives raise or lower the signal. The method in brief: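 Steps: transfect HepG2 with multiplexed cis reporter constructs; dose chemicals 24 h; extract RNA, reverse-transcribe, PCR-amplify reporter sequences; FAM-label, HpaI-digest, resolve fragments by CE. Activity fitted both directions relative to DMSO.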

The nature of assay [8]: BSK_3C_TissueFactor: BioMAP Diversity Plus: 3C Assay for Tissue Factor Biomarker Activity (AID 2282997). Conditions: BioMAP 3C HUVEC, tissue factor biomarker readout; actives raise or lower the signal. The method in brief:
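Tissue factor on primary human umbilical vein endothelium was read by ELISA 24 h after dosing, gain or loss relative to DMSO. Cytotoxicity ran alongside via SRB (0.1%, TCA-fixed, 560 nm).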

A short description of assay [9]: BSK_3C_uPAR: BioMAP Diversity Plus: 3C Assay for Urokinase-type plasminogen activator receptor (uPAR) Biomarker Activity (AID 2282998). The note with it: BioMAP 3C HUVEC, uPAR biomarker ELISA; actives raise or lower the signal. The method in brief: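 In this endothelial cell-based assay, human umbilical vein primary cells were treated with chemicals and harvested at 24 h. uPAR was quantified using ELISA, with gains or losses fitted relative to DMSO controls.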
Background: ELISA stands for enzyme-linked immunosorbent assay.

A short description of assay [10]: BSK_3C_VCAM1: BioMAP Diversity Plus: 3C Assay for Vascular cell adhesion molecule 1 (VCAM1) Biomarker Activity (AID 2282999). The note with it: BioMAP 3C HUVEC, VCAM1 ELISA, cytokine-stimulated; actives raise or lower the signal. The method in brief:
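HUVEC primary cells, 24 h compound exposure; VCAM-1 by ELISA; gain/loss of signal fitted bidirectionally vs DMSO baseline.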

Assay [11] can be described thus: BSK_4H_Eotaxin3: BioMAP Diversity Plus: 4H Assay for Eotaxin 3 Biomarker Activity (AID 2283000).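 On outcome: CCL26 protein level quantified by ELISA in parallel with SRB cytotoxicity check.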 Conditions: primary human endothelial cells (HUVEC); actives raise or lower the signal. The procedure, abridged: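 Human umbilical vein endothelial cells (BSK_4H system) dosed with test chemical; Eotaxin-3 (CCL26) measured by ELISA 24 h after dosing. Bidirectional curve fitting relative to DMSO negative control as baseline.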

Read-out in assay [12]: Intercellular Adhesion Molecule 1 (ICAM1), ICAM1 (gene 3383)
Briefly: BSK_3C_ICAM1: BioMAP Diversity Plus: 3C Assay for Intercellular Adhesion Molecule 1 (ICAM1) Biomarker Activity (AID 2283003). Conditions: primary human endothelial cells (HUVEC); actives raise or lower the signal. The method in brief: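 ELISA read-out of ICAM-1; HUVEC (primary human), 3C system, 24 h post-dosing; bidirectional fit vs DMSO baseline.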

Assay [13] can be described thus: BSK_3C_Proliferation: Cell Proliferation Assessment in the BioMAP Diversity Plus: 3C Assay (AID 2283006).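 On AC50: potency may reflect either rise or fall in cell number versus DMSO.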 Conditions: primary human endothelial cells (HUVEC). The method in brief:
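HUVEC, sub-confluent; 48 h chemical exposure; 10% TCA fix, 0.1% SRB stain, A560 total protein. Gain or loss of signal fitted both directions vs DMSO control.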

Assay [14] concerns the target Peroxisome proliferator-activated receptor gamma (Homo sapiens) (UniProt P37231). Briefly: ATG_PPARg_TRANS: Attagene TRANS-FACTORIAL HepG2 Assay for human Peroxisome Proliferator-activated Receptor-gamma (PPARg) (AID 2283007; active means hit-call score of the fitted dose curve at least 0.9, where 1 is the maximum). The method in brief:
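Chimeric NR-Gal4 transactivation is measured in transiently transfected HepG2 cells by reporter mRNA induction at 24 h. Detection uses RT-PCR with fluorescent labelling and capillary electrophoresis; DMSO defines baseline.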

Assay [15] has as its target Nuclear receptor subfamily 1 group I member 2 (Homo sapiens) (UniProt O75469). Briefly: ATG_PXR_TRANS: Attagene TRANS-FACTORIAL HepG2 Assay for human Pregnane X Receptor (PXR) (AID 2283008; active means hit-call score of the fitted dose curve at least 0.9, where 1 is the maximum). The procedure, abridged:
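HepG2 transfected (FuGene 6) with GAL4-UAS reporter units + PXR-Gal4 chimera; dosed 24 h. Total RNA → oligo(dT) RT → PCR → 6-FAM primer extension → HpaI cut → CE. Gain-of-signal vs DMSO.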

For assay [16], the target named is human Peroxisome Proliferator-activated Receptor alpha (PPARa), PPARA (gene 5465) (UniProt Q07869). Briefly: ATG_PPARa_TRANS: Attagene TRANS-FACTORIAL HepG2 Assay for human Peroxisome Proliferator-activated Receptor alpha (PPARa) (AID 2283001; active means hit-call score of the fitted dose curve at least 0.9, where 1 is the maximum;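 on AC50: potency for gain of reporter signal over DMSO so agonist or activator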). The method in brief: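 Transient HepG2 transfection, GAL4-UAS reporters, NR-Gal4 chimeras; 24 h compound exposure. Readout: reporter transcripts by RT-PCR, 6-FAM primer extension, HpaI digest, capillary electrophoresis. Positive direction vs DMSO baseline.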

The target of assay [17] is human Peroxisome Proliferator-activated Receptor delta (PPARd), PPARD (gene 5467) (UniProt Q03181). Briefly: ATG_PPARd_TRANS: Attagene TRANS-FACTORIAL HepG2 Assay for human Peroxisome Proliferator-activated Receptor delta (PPARd) (AID 2283002; active means hit-call score of the fitted dose curve at least 0.9, where 1 is the maximum). The method in brief:
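HepG2 cells transiently transfected with GAL4-UAS multiplexed reporter units driven by exogenous chimeric NR-GAL4 proteins; 24 h compound exposure. Reporter mRNA measured by RT-PCR, 6-FAM primer extension, HpaI digestion and capillary electrophoresis; gain of signal fitted relative to DMSO.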

The target of assay [18] is human Retinoic Acid Receptor gamma (RARg), RARG (gene 5916) (UniProt P13631). Briefly: ATG_RARg_TRANS: Attagene TRANS-FACTORIAL HepG2 Assay for human Retinoic Acid Receptor gamma (RARg) (AID 2283009; active means hit-call score of the fitted dose curve at least 0.9, where 1 is the maximum). The method in brief: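 Readout: reporter transcript levels via RT-PCR, 6-FAM primer-extension labelling, HpaI digestion and capillary electrophoresis. Cells: HepG2 carrying transfected RARg-GAL4 chimera plus UAS reporter set. Dosing 24 h; DMSO negative control.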

“And” between values parts separate entries of the source, which are not always exact repeats. Equal values may be shown once. Records with an inconclusive call do not appear. The source made the active and inactive calls. How the source made its calls, unless noted: active means hit-call score of the fitted dose curve at least 0.9, where 1 is the maximum; inactive means score below 0.9.

Chain of Peroxisome proliferator-activated receptor gamma (Homo sapiens) (P37231 whole entry, looked up, the tested form may be a part): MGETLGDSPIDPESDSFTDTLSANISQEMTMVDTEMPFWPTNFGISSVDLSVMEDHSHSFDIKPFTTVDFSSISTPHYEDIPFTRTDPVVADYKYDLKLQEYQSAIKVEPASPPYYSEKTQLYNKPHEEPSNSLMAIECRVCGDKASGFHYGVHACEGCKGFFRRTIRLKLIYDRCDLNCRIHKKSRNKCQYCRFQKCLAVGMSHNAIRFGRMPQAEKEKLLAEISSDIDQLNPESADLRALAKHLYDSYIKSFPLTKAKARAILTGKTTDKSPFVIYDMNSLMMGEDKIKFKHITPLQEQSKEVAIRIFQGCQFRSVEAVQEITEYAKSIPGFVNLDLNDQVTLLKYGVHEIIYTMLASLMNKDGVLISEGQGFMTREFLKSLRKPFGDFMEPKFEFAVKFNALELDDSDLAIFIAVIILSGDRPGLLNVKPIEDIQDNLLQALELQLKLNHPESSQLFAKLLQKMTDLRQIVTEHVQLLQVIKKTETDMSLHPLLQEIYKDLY
Chain of Nuclear respiratory factor 1 (Homo sapiens) (Q16656 whole entry, looked up): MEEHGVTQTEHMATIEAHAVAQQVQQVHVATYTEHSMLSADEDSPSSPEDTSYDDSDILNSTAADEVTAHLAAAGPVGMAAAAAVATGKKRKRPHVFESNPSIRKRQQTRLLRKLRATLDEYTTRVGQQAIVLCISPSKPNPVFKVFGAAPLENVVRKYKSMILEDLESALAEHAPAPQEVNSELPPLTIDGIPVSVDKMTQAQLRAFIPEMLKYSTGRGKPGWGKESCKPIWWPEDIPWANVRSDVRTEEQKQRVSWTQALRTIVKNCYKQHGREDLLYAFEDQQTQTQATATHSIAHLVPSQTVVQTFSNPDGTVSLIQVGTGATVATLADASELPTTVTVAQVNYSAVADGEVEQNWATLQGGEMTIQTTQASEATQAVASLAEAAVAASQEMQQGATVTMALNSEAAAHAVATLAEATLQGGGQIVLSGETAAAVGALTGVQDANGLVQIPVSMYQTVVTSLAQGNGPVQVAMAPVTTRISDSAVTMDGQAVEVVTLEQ
Chain of Myc proto-oncogene protein (Homo sapiens) (P01106 whole entry, looked up): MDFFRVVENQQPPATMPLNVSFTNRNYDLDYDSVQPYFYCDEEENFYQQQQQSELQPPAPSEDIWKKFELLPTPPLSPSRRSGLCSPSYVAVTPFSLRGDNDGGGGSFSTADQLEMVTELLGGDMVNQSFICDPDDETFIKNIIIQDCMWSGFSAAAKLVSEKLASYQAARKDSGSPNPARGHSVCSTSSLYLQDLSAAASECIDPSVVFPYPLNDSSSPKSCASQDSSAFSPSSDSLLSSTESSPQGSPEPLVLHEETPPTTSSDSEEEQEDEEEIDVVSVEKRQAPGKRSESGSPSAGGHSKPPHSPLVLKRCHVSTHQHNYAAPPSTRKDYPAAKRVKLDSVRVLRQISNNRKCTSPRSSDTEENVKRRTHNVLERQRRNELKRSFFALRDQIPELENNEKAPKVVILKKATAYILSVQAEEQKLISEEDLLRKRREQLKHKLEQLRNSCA
Chain of human Peroxisome Proliferator-activated Receptor alpha (PPARa), PPARA (gene 5465) (Q07869 whole entry, looked up, the tested form may be a part): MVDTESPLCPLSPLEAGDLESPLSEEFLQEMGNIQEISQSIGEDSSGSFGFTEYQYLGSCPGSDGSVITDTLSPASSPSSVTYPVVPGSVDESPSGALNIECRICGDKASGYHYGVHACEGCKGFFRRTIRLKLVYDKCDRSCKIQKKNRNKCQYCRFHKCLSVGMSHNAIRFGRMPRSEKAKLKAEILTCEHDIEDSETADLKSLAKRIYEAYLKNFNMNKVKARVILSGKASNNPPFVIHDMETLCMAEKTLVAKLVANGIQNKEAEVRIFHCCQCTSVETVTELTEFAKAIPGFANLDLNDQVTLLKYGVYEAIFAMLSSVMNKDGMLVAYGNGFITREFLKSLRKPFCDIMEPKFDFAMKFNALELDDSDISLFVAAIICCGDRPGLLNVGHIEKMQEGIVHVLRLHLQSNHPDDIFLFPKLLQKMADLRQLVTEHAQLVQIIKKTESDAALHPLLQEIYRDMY
Chain of Nuclear receptor subfamily 1 group I member 2 (Homo sapiens) (O75469 whole entry, looked up, the tested form may be a part): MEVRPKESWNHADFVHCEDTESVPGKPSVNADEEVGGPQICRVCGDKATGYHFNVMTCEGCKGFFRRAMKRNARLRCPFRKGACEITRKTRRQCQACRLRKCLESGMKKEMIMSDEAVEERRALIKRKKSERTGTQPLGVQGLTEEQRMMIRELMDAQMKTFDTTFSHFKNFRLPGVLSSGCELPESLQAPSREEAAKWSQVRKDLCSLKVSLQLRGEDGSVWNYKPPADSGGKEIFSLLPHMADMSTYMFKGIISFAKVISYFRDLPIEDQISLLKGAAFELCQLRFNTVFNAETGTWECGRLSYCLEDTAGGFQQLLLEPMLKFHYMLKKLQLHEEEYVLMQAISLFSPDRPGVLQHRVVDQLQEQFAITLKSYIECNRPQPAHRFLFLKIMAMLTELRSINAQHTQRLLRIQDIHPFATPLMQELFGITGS
Chain of Cellular tumor antigen p53 (Homo sapiens) (P04637 whole entry, looked up, the tested form may be a part): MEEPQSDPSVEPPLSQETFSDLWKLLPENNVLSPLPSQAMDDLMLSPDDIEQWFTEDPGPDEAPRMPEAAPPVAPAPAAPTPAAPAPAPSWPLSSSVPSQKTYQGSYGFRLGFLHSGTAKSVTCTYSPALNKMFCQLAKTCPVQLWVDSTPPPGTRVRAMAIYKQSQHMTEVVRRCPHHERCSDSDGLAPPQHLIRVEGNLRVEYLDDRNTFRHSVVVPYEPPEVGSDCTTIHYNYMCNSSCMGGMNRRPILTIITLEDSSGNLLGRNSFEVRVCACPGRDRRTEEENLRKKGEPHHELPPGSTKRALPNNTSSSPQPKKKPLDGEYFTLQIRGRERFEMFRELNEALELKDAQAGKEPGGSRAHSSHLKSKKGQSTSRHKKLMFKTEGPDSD
Chain of human Retinoic Acid Receptor gamma (RARg), RARG (gene 5916) (P13631 whole entry, looked up, the tested form may be a part): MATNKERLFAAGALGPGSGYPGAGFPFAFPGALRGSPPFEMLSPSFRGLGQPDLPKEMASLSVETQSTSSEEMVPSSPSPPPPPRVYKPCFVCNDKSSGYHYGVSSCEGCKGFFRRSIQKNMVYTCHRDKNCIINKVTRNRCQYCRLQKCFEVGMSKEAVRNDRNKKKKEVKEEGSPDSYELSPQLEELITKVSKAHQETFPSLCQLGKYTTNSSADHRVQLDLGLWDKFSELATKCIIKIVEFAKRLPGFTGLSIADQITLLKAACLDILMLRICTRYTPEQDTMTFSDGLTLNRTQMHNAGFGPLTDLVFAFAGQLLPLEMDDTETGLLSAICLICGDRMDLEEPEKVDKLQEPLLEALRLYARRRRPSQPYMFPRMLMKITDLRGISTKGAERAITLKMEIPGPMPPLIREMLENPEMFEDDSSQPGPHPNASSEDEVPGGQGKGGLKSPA
Chain of human Peroxisome Proliferator-activated Receptor delta (PPARd), PPARD (gene 5467) (Q03181 whole entry, looked up, the tested form may be a part): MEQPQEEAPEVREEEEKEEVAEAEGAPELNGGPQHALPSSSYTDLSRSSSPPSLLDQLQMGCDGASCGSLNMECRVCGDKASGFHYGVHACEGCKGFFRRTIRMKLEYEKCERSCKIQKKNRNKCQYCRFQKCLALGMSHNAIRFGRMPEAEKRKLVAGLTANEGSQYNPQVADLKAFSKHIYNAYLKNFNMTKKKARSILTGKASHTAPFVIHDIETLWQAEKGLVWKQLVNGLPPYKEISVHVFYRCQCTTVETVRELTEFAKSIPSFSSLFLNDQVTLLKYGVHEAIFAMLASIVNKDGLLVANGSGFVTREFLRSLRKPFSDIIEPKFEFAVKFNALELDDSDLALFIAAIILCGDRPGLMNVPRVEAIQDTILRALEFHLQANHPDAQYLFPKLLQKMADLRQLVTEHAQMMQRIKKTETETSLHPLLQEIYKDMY

For `CC(C)(C)c1cc(CCC(=O)NCCCCCCNC(=O)CCc2cc(C(C)(C)C)c(O)c(C(C)(C)C)c2)cc(C(C)(C)C)c1O`, the outcome in assay [1], in assay [2], in assay [3], in assay [4], in assay [5] and in [6] was inactive. In addition, the molecule was called inactive in assay [7], in assay [8], in assay [9], in [10], in assay [11] and in assay [12]. Also, the result in assay [13] and in [14] was inactive. Also, in assay [15], the concentration at half-maximal activity (AC50) (commonly the concentration giving half of the maximal activity seen) is 0.0823 µM (active).
As for `OCC(O)CC(F)(F)C(F)(F)C(F)(F)C(F)(F)F` (stereo unspecified), the molecule was classed as inactive in assay [1], in assay [2], in [3], in [4], in assay [5] and in [6]. Moreover, the molecule was called inactive in assay [7], in assay [8], in assay [9], in [10], in [11] and in [16]. Moreover, the result in assay [12], in assay [13], in assay [14] and in assay [15] was inactive.
Regarding `O=C(Cl)C(F)(F)C(F)(F)C(F)(F)C(F)(F)C(F)(F)C(F)(F)C(F)(F)F`, the call in assay [1], in assay [2], in assay [3], in assay [4], in assay [6] and in assay [7] was inactive. For the same molecule, the result in [8], in [9], in [10], in [11], in [17] and in [12] was inactive. For the same molecule, the result in [13], in assay [15] and in assay [18] was inactive. Also, the values for the half-maximal activity concentration (AC50) in assay [5], in assay [16] and in assay [14] were 49 µM (active), 10.8 µM (active) and 55.1 µM (active), respectively.
As for `C=CC(=O)OCC(F)(F)C(F)(F)C(F)(F)COC(=O)C=C`, the outcome in assay [1], in assay [2], in assay [3], in assay [16], in [15] and in assay [18] was inactive. Also, the AC50 in assay [4] was 15.9 µM (active); in [5] it was 12.7 µM (active); in [6], 10.9 µM (active); in [7] it was 78.8 µM (active); in assay [8], 23.3 µM (active) and 14.6 µM (active); in [9], 30 µM (active) and 48.5 µM (active). Further, the half-maximal activity concentration (AC50) in [10] was 15.6 µM (active) and 20.5 µM (active); in assay [11] it was 9.89 µM (active) and 8.33 µM (active); in [12], 46.5 µM (active); in assay [13], 8.32 µM (active) and 9.46 µM (active); in [14], 2.69 µM (active).
